Compound activity (PubChem BioAssay)
Hits are enriched below; roughly 14% of the tested compounds scored in any of these assays.
Shiga toxin inh: A qHTS for Small Molecule Inhibitors of Shiga Toxin. Vero cells, Shiga toxin protein synthesis inhibition reporter. inhibition, % at 38.7 µM. hit rate 9.2% among 290,000. AID 2315, 2010; in the data active = inhibition mostly above about 28%, no sharp cut-off; inactive = mostly below about 43%
NS1 inh: qHTS Assay for Inhibitors of Influenza NS1 Protein Function; hit rate 0.4% among 270,000; AID 2326, 2010; Potency, µM (titrated, usually from 46.1 µM); calls by dose curve; also: actives are rising curves; nearly all actives have a fitted effect of over 50% in size
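S. cerevisiae expressing influenza A NS1, grown in glucose, washed, then diluted 1:100 into pH 6.0 -URA galactose medium with 23 nl compound. Growth recovery read as OD600; NS1-free strain serves as control.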
CHX counter: Cycloheximide Counterscreen for Small Molecule Inhibitors of Shiga Toxin; max response, %; AID 2314, 2010; hit rate 12% among 300,000; cell reporter, cycloheximide protein synthesis inhibition counterscreen; in the data active = max response mostly above about 13%, no sharp cut-off; inactive = mostly below about 14%; also: read at 38.3 µM for the half of the compounds with a filed dose
FBPA Giardia inh: qHTS Assay for Inhibitors of Fructose-1,6-bisphosphate Aldolase from Giardia Lamblia; purified Giardia FBPA; hit rate 0.71% among 290,000; A8B2U2; Potency, µM (highest dose often 59.6 µM), usual class: inhibitors; also: nearly all actives have a fitted effect of over 55% in size
Target sequence (A8B2U2 whole entry, looked up): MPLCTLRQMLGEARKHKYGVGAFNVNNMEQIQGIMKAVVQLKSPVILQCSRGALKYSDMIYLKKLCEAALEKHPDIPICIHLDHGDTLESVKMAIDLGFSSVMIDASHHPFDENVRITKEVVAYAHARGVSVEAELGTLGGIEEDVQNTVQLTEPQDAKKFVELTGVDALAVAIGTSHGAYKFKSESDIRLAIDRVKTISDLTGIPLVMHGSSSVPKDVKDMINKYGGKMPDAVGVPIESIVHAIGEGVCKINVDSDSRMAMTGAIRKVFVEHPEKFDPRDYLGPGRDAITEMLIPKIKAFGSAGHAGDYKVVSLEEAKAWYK
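Giardia FBPA (40 nM reagent) was preincubated 10 min at RT with compound (up to 57.5 uM final), then substrate plus GAPDH/TPI/NAD/arsenate coupling system with diaphorase/resazurin was added; resorufin fluorescence (525/598 nm) was read after 20 min.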
LmPK inhibitor: qHTS Assay for Inhibitors of Leishmania Mexicana Pyruvate Kinase (LmPK) | Q27686 | purified LmPK, Kinase-Glo ATP luminescence, 1 h | Potency, µM (doses to about 57.5 µM), actives largely listed as inhibitors | hit rate 0.37% among 290,000 | AID 1721, 2009
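0.1 nM LmPK, 0.5 mM PEP, 0.1 mM ADP; 50 mM imidazole pH 7.2, 7 mM MgCl2, 50 mM KCl; 1 h RT. Kinase-Glo luminescence readout, normalized to no-enzyme (full inhibition) and uninhibited wells.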
Of the large screens only hits and unclear results are named; the others gave an inactive call. Unless noted, calls follow the shape of the dose curve; as a rule, active = well fitted curve in the direction sought with a large enough effect; inconclusive = small, poorly fitted or top-dose-only effect, or another doubt; inactive = no such curve, though single readings can be large; an effect the other way counts as inactive or inconclusive.

Cc1ccc(-c2nc(CSCC(=O)N3CCN(C(=O)c4ccco4)CC3)c(C)o2)cc1	none
Cc1ccc(-c2nc3ccc(Cl)cc3n2OC(=O)N(C)C)cc1	Shiga toxin inh 124
COc1ccc(-c2cc(C(F)(F)F)n3nc(C(=O)N4CCCCC4)cc3n2)cc1	none
COc1ccc(CNC(=O)[C@H](C)NC(=O)[C@@H]2Cc3ccccc3CN2)cc1	FBPA Giardia inh inconclusive
CN1/C(=C\C(=O)c2cccs2)Sc2ccccc21	Shiga toxin inh 90, CHX counter 39, LmPK inhibitor 11µM
Cc1ccc(C(=O)CCC2CCCCC2=O)cc1 (stereo not drawn)	Shiga toxin inh 101, CHX counter 33
O=C(Nc1cccc(Cl)c1)Nc1ccc2nccnc2c1	Shiga toxin inh 54.8, CHX counter 31.2
COc1ccc(C(=O)Cn2cnc3ccccc3c2=O)cc1	Shiga toxin inh 88.6, CHX counter 40.9
O=C(N/N=C/c1cccc(C(F)(F)F)c1)c1ccccc1O	Shiga toxin inh 121, CHX counter 30
Cn1ccsc1=NC(=O)c1ccc(S(=O)(=O)C(F)F)cc1	Shiga toxin inh 69, CHX counter 26 (no result: FBPA Giardia inh)
Cc1ccc(C(=O)NCCC(=O)NCc2ccco2)cc1	none
Cc1c(OCC(F)(F)F)ccnc1CSc1nc2ccccc2[nH]1	Shiga toxin inh 132, CHX counter 54
CC1CC[C@@]2(C(=O)O)CCC3(C)C(=CCC4[C@]5(C)CC(O)C(O)[C@](C)(CO)C5C(O)C[C@@]43C)C2C1C (stereo partly drawn)	none (no result: Shiga toxin inh, NS1 inh, CHX counter, LmPK inhibitor)
O=C(O)c1ccc2c(c1)C(=O)N([C@H](Cc1ccc(Cl)cc1)C(=O)O)C2=O	none (no result: NS1 inh, LmPK inhibitor)
CC#CCN1c2ccccc2[C@]23C[C@@H](C(=O)OC)N(S(=O)(=O)c4ccc(C(F)(F)F)cc4)C2=NC(C(=O)OC)=C(C(=O)OC)[C@H]13	none (no result: Shiga toxin inh, NS1 inh, CHX counter)
Nc1ccc2nc(SCc3cccc(F)c3)sc2c1	Shiga toxin inh 152, CHX counter 42 (no result: NS1 inh)
COc1cccc(N2C(=O)Nc3ccc(Br)cc3C2(O)C(=O)NCCCOC(C)C)c1 (stereo not drawn)	none
FC(F)C(F)(F)c1cc(-c2ccc(Cl)cc2)n[nH]1	Shiga toxin inh 46, CHX counter 31
Cc1cccc(NC(=O)C2COc3ccccc3O2)c1 (stereo not drawn)	Shiga toxin inh 72, CHX counter 43
O=C(CSc1ccc(Cl)cc1)N1CCOCC1	Shiga toxin inh 68, CHX counter 29
O=C(N/N=C/c1cc(Br)ccc1O)Nc1ccccc1	Shiga toxin inh 76
CCOC(=O)Cc1c(C)nc2c(-c3ccc(Cl)cc3)cnn2c1C	Shiga toxin inh 48.6
CC(/C=N\NC(=O)c1ccc2c(c1)OCO2)c1ccccc1 (stereo not drawn)	Shiga toxin inh 46, CHX counter 27
CC(C)CNc1nc(N)[nH]c(=O)c1NC=O	none (no result: Shiga toxin inh, CHX counter, FBPA Giardia inh, LmPK inhibitor)
Cc1cc(C)cc(N=C2NC(=O)/C(=C/c3cccs3)S2)c1	none
Cc1ccccc1NC(=O)CC(=O)c1ccccc1	CHX counter 18
C=CCn1c(C)cc(C(=O)CN2NS(=O)(=O)c3ccccc3C2=O)c1C	Shiga toxin inh 87.1, CHX counter 33.2
Nc1c(C(=O)Nc2ccc(Cl)c(C(=O)O)c2)sc2nc3c(cc12)CCCC3	none (no result: FBPA Giardia inh)
Cc1ccc(CSCC(=O)N/N=C/c2cccc(OC3CSC3)c2)cc1	none
O=C(Nc1ccccc1C(=O)O)C1=NN=CC1	none
CCn1c(C)nc2cc(C(=O)NNC(=S)NC(=O)c3ccccc3)ccc21	none
N#C/C(=C\C=C\c1ccccc1)C(=O)Nc1ccccc1	CHX counter 15
COc1c(C)cccc1C(=O)Nc1ccc(N2CCOCC2)c(Cl)c1	Shiga toxin inh 121, CHX counter 89
O=C(Nc1nnc(SCc2ccccc2F)s1)C1=COCCO1	Shiga toxin inh 116, CHX counter 57
COc1cc(OC)c(OC)cc1/C=N/n1c(COc2ccccc2)n[nH]c1=S	none
CSc1ccccc1NC(=O)c1csc(C)c1	Shiga toxin inh 36, CHX counter 31
CN(C)c1ccc(C(=O)N=c2sccn2C)cc1[N+](=O)[O-]	Shiga toxin inh 42, CHX counter 18 (no result: FBPA Giardia inh)
CC1(C)O[C@H]2C[C@@H]3[C@H]4CCC5=CC(=O)CC[C@@]5(C)[C@]4(F)[C@@H](O)C[C@@]3(C)[C@@]2(C(=O)CCl)O1	none (no result: Shiga toxin inh, NS1 inh, CHX counter, LmPK inhibitor)
CCCC(=O)Nc1nnc(/C=C/c2ccccc2)s1	Shiga toxin inh 40, CHX counter 26
COc1ccc(/C=C/C(=O)c2ccccc2O)cc1	Shiga toxin inh 106, CHX counter 65, LmPK inhibitor inconclusive
COc1cc(C(=O)Nc2ccc3c(c2)Cc2ccccc2-3)cc(OC)c1OC	none
O=C(COc1cccc2c1CCN(Cc1ccc(Br)cc1)C2=O)N1CCOCC1	none (no result: NS1 inh)
N#C/C(=C\c1ccccn1)c1nc2ccccc2s1	Shiga toxin inh 56.6, CHX counter 35.2
CCN(CC(=O)NC(C)(C)C)C(=O)CN1c2cccc3cccc(c23)S1(=O)=O	none
Cc1cccc(NC(=O)c2ccc(CN3CCN(Cc4ccccc4)CC3)cc2)c1	CHX counter 27
CN(Cc1ccccc1)C(=O)c1cc2ccccc2o1	none
c1cc(-c2nnc(-c3ccncc3)o2)ccn1	none
O=c1cccccc1NN=C1CCCCC1	Shiga toxin inh 80.0, CHX counter 35.4, FBPA Giardia inh inconclusive
COc1cccc(C(=O)Nc2c3c(nn2-c2ccc(Cl)cc2)CS(=O)(=O)C3)c1OC	none
COc1cccc(/C(C)=N/NS(=O)(=O)c2ccc(Cl)cc2)c1	none
CS(=O)(=O)c1ccccc1C(=O)Nc1nc2ccccc2[nH]1	FBPA Giardia inh inconclusive
O=C(Cc1cccs1)NCc1cccc(F)c1	Shiga toxin inh 41 (no result: NS1 inh)
Cc1cc(C)c2c(CN3CCN(C)CC3)cc(=O)oc2c1	none
S=C(NCCc1ccccc1)NCCc1ccccc1	Shiga toxin inh 57.1, CHX counter 50.6
COc1ccc(-c2csc(N3C(=N)SCC3=O)n2)cc1	Shiga toxin inh 163, CHX counter 49
Nc1nc(Nc2ccccc2)nc2c1ncn2[C@@H]1O[C@H](CO)[C@H](O)[C@H]1O	none (no result: Shiga toxin inh, CHX counter, LmPK inhibitor)
O=c1cc(-c2ccccc2)[nH]n1-c1nc2ccccc2[nH]1	NS1 inh inconclusive, FBPA Giardia inh inconclusive
Cc1c(C(=O)NCCc2ccccc2)oc2ccc(S(=O)(=O)N3CCOCC3)cc12	CHX counter 15
CC(C)c1cc(N2CCOCC2)n2ncc(-c3ccccc3)c2n1	none
COc1ccc(C)cc1NC(=O)CSc1nnc(-c2ccc(C)cc2)o1	none
